# In the library only some 1.3% were active in any assay of this set; here they are far more common.
# UBC13 inh: human UBC13 polyubiquitination inhibition. P61088. UBC13 polyubiquitin chain formation, TR-FRET. inhibition, % at 20 µM. actives 0.47% (n = 330,000). AID 485273; in the data active = inhibition above about 45%, passing the limit was not always enough
# Target sequence (P61088 whole entry, looked up): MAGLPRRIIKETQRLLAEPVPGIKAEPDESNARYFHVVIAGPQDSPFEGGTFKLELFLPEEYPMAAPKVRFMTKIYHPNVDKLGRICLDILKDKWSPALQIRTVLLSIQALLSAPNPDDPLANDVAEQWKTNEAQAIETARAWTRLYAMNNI
# FID counter: displaces DNA intercalator in HCV helicase counter-screen; DNA fluorescent intercalator displacement, fluorescence; inhibition, % at 7.9 µM; actives 0.17% (n = 290,000); AID 1845; in the data active = inhibition above about 37%;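 note: 0% = vehicle and 100% = reference compound; higher means more ethidium bromide displaced from hairpin DNA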
# RAD54 inh: inhibitors of human RAD54 branch migration | inhibition, % at 10.4 µM | RAD54 Holliday junction branch migration, FAM/BHQ fluorescence | actives 0.14% (n = 360,000);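 active = mean normalized replicate activity at least 40 and at least half of replicates scoring 40 or more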;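 note: 0% = median of neutral control wells and 100% = median of positive control wells; inhibitors cause a drop in the FAM fluorescence signal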
# RAD52 anneal inh: blocks human RAD52 DNA annealing. inhibition, % at 18.7 µM. actives 0.46% (n = 360,000). recombinant RAD52 DNA annealing, FRET fluorescence;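 active = every replicate showing at least 50% inhibition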
# PREPL inh: inhibits the human prolyl oligopeptidase-like enzyme; actives 0.68% (n = 320,000); Q4J6C6; inhibition, % at 5.96 µM; recombinant PREPL, fluorescence polarization activity-based probe;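 note: 0% = enzyme with DMSO and 100% = wells lacking enzyme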
# MIN6 prolif: induces beta-cell replication in MIN6 cells | MIN6 cells proliferation, ATPlite luminescence, 48 h; cells starved in 0.2% serum; 100% = growth in 10% serum | proliferation, % at 10 µM | actives 0.29% (n = 330,000);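 active = compounds whose signal lies at least 3.5 SD above the mean of all wells on their plate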;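 note: 0% = DMSO-treated cells in low-serum medium and 100% = 10% serum control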
# PREPL confirm: human PREPL inhibition, confirmation; shares compounds with PREPL inh; recombinant PREPL, fluorescence polarization activity probe; inhibition, % at 5.96 µM; actives 67% (n = 2,000);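 note: 0% = protein with DMSO and 100% = wells lacking protein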
# Starred values were filed as active, the others as inactive; i = inactive; / = not tested or not shown. Cut-off read from the data, not from the text of the source, unless noted: active = inhibition above about 43%; inactive = the rest.
SMILES,UBC13 inh,FID counter,RAD54 inh,RAD52 anneal inh,PREPL inh,MIN6 prolif,PREPL confirm
COc1ccc(NCc2nc3ccccc3n2CCOc2ccc(C)cc2)cc1,-20,-3,/,-14,62*,0,60*
COc1ccc(S(=O)(=O)N(C)C[C@@H]2Oc3ccc(NC(=O)Nc4ccccc4)cc3CC(=O)N([C@@H](C)CO)C[C@H]2C)cc1,/,/,18,7,/,/,/
CSc1ccc(NC(=O)NCCCN2CCN(c3ccccc3F)CC2)cc1,17,20,6,/,43*,-4,42
Cc1ccc(CNc2ccc3c(c2)ncn3C(C)(C)C)cc1,-12,-5,/,-10,49*,-4,46*
COCC(=O)N(C)C[C@H]1Oc2cc(C#CCC(C)C)ccc2S(=O)(=O)N([C@H](C)CO)C[C@@H]1C,/,/,-2,5,/,/,/
C[C@H](CO)N1C[C@H](C)[C@@H](CN(C)C(=O)Nc2ccccc2)Oc2ccc(NS(=O)(=O)c3cccs3)cc2C1=O,/,/,/,16,/,/,/
COc1ccc(S(=O)(=O)N[C@@H]2CC[C@H](CC(=O)O)O[C@@H]2CO)cc1,/,/,2,-8,/,/,/
CCCN(CCC)C(=O)CSc1nc2n[nH]c(C)c2c(=N)n1-c1ccc(OCC)cc1,-1,-10,8,/,55*,-4,41
ON=C1c2ccccc2-c2ccccc21,12,-2,2,1,-4,4,/
COCC#Cc1ccc([C@@H]2[C@@H](CO)N3CCCCN(C(=O)CN(C)C)C[C@@H]23)cc1,/,/,8,-10,/,/,/
c1cncc(CNc2ccc3c(c2)OCO3)c1,-8,-3,/,/,44*,-3,52*
COc1cc2c(c(OC)c1OC)-c1c(cc3c(c1O)OCO3)C[C@@H](C)[C@@H](C)C2,3,/,-5,8,5,-5,/
COc1ccc(NCc2nn(CC(=O)c3ccc(Br)cc3)c3[n+]2CCCCC3)cc1,17,14,/,5,51*,-1,55*
COc1ccc(NC(=O)N(C)C[C@@H]2Oc3c(NS(=O)(=O)c4ccc(F)cc4)cccc3C(=O)N([C@H](C)CO)C[C@H]2C)cc1,/,/,-4,/,/,/,/
COCCNC(=O)/C(C#N)=C/c1c(N2CCN(c3ccc(OC)cc3)CC2)nc2c(C)cccn2c1=O,2,-33,-6,-3,54*,-3,49*
O=C(NCC[C@H]1CC[C@@H](NC(=O)c2cccnc2)[C@@H](CO)O1)Nc1ccc(F)cc1,/,/,6,14,/,/,/
O=C1CC(c2ccc(F)cc2)Sc2ccccc2N1 (stereo not given),1,-5,-4,/,3,-1,/
N#CCCN(C(=O)COC(=O)CSc1ccc(Cl)cc1)c1ccccc1,4,/,-4,0,50*,-2,39
CN1CCN(c2ccc(NC(=O)COc3ccccc3Cl)cc2)CC1,2,10,9,/,44*,-1,42
O=C(/C=C/c1cccc([N+](=O)[O-])c1)NCCSc1ccccc1,8,-4,/,/,46*,-2,41
Cc1ccc(C(C(=O)NC2CCCCC2)N(Cc2ccccc2)C(=O)Cc2c[nH]c3ccccc23)o1 (stereo not given),-12,-30,-2,/,16,-3,/
CCN(CC)c1ccc(-c2sc(Nc3ccccc3)n[n+]2-c2ccc(F)cc2)cc1,11,-9,-11,i,54*,-9,66*
C[C@@H]1CN([C@@H](C)CO)C(=O)c2cccc(NC(=O)c3ccc(-c4nccs4)cc3)c2O[C@H]1CN(C)S(=O)(=O)c1cn(C)cn1,/,/,4,-9,/,/,/
CCCC[n+]1ccn(C2=C([O-])c3ccccc3C(=O)/C2=N\S(=O)(=O)c2ccccc2)c1,-114,-3,5,/,15,-3,/
COCC(=O)N1CC2(C1)[C@@H](c1ccc(-c3ccccc3)cc1)[C@@H](CO)N2C(=O)COC,/,/,/,-6,/,/,/
O=C(Nc1cccc(F)c1)N1CC(=O)N2[C@H](C1)[C@H](c1ccc(Br)cc1)[C@@H]2CO,/,/,/,1,/,/,/
COc1cc(/C=C2/C(=O)NN(c3cccc(C)c3)C2=O)ccc1OC(=O)c1ccco1,-2,-11,5,-18,56*,-2,38
